# From PubChem BioAssay AID1739 (National Center for Advancing Translational Sciences (NCATS), 2009)
# Records with an inconclusive call do not appear. Calls of active or inactive are those of the source. Calls come from the whole dose curve; as a rule, active = well fitted inhibition curve with a large enough effect; inconclusive = small, poorly fitted or top-dose-only effect; inactive = flat fitted curve, though single readings scatter.
# Assay: Counterscreen Assay for Enhancers of SMN2 Splice Variant Expression: Modulation of SMN1 Expression
# Conditions: HEK293 SMN1-luciferase reporter, luminescence, 30-36 h; series mostly up to 22.8 µM; activity change, negative = inhibition: at the top concentration
# Procedure, shortened: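 Luciferase counterscreen for nonspecific expression modulators: SMN1-luciferase chimera stably expressed in HEK293, 2000 cells/well, treated 30-36 h at 37C with compound or 4.5mM sodium butyrate control, then One Glo luminescence read.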
Compound,Potency,"activity change, negative = inhibition"
CCOC(=O)c1c(-c2cccc(C)c2)csc1NC(=O)c1c(-c2ccccc2)noc1C,355 nM (active),–
Cc1ccc(C2c3c(oc4ccccc4c3=O)C(=O)N2CCCN2CCOCC2)o1 (stereo not drawn),–,-11.8% [at 46.1 µM] (inactive)
c1coc(CNc2ncnc3nc[nH]c23)c1,–,-14.9% [at 46.1 µM] (inactive)
FC(F)C(F)(F)C1=CC(c2cccs2)=NCCN1,–,-7.36% [at 46.1 µM] (inactive)
Clc1ccc(-c2nnc(-c3ccccc3)c(N3CCSCC3)n2)cc1,–,-5.45% (inactive)
Clc1nc(NCc2ccco2)c2[nH]cnc2n1,–,-19.7% [at 46.1 µM] (inactive)
CC(C)(C)n1nnnc1C(c1ccc2ncccc2c1)N1CCSCC1 (stereo not drawn),–,26.6% [at 46.1 µM] (inactive)
Cc1ccc(-c2nnc(-c3ccccc3)c(-c3ccccc3)n2)cc1,–,-6.17% (inactive)
COCCCN1C(=O)C(=O)/C(=C(/O)c2ccc3c(c2)CC(C)O3)C1c1cccnc1 (stereo not drawn),–,-6.27% [at 46.1 µM] (inactive)
CCCc1sc(N2CCCC(C(N)=O)C2)nc1-c1ccccc1 (stereo not drawn),–,-5.38% (inactive)
NC(=O)N1c2ccccc2C=Cc2ccccc21,–,-14% [at 46.1 µM] (inactive)
CC1CN(c2nc(-c3ccc(Br)cc3)nnc2-c2ccccc2)CC(C)N1 (stereo not drawn),–,-26.8% (inactive)
COc1ccc(-c2csc(N3CCC(c4ccccc4)CC3)n2)cc1,–,-4.14% (inactive)
O=C(Nc1ccc([N+](=O)[O-])cc1Cl)c1cc(Cl)ccc1O,708 nM (active),–
O=C1CCC(C(=O)Nc2cccc3ccccc23)N1 (stereo not drawn),–,-6.36% [at 46.1 µM] (inactive)
Cc1ccc(C(=O)Cn2c3c(sc2=N)CCCC3)cc1,7940 nM (active),–
O=[N+]([O-])c1ccc(-c2nnc(-c3ccccc3)c(N3CCOCC3)n2)cc1,–,3.38% (inactive)
CC(C)Nc1nc(-c2ccccc2)nnc1-c1ccccc1,–,-4.5% (inactive)
O=C(Cc1c(F)cccc1Cl)N1CCN(C(=O)c2ccco2)CC1,–,-8.45% [at 46.1 µM] (inactive)
Clc1ccc(-c2nnc(-c3ccccc3)nc2-c2c[nH]c3ccccc23)cc1,–,-2.01% (inactive)
COc1nc(-c2ccccc2)nnc1-c1ccccc1,–,-17.3% [at 46.1 µM] (inactive)
OCCCNc1nc(-c2ccc(Cl)cc2)nnc1-c1ccc(Br)cc1,–,1.41% (inactive)
O=S(=O)(NC1CCCc2ccccc21)c1cnc[nH]1 (stereo not drawn),–,-8.82% [at 46.1 µM] (inactive)
